Reference: PubChem BioAssay (NCI)
Compounds without any hit were thinned out: in the full panel of roughly 79,000, 15% have a hit. Activity calls are given as the source filed them. Rule as the data show it: active = growth inhibition above about 70%; inactive = the rest.

Key:
[1] = NCI Yeast Anticancer Drug Screen. Data for the rad14 strain (AID 159);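 also: 0% = growth of vehicle-treated control cultures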; details: S. cerevisiae rad14 strain growth inhibition, stronger effect = higher value
How it was run: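 Readout: yeast growth inhibition, referenced to vehicle-only cultures. Strain bears a defined alteration in DNA damage repair.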

[2] = NCI Yeast Anticancer Drug Screen. Data for the sgs1 mgt1 strain (AID 161);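 also: 0% = growth of cultures given vehicle only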; details: S. cerevisiae sgs1 mgt1 strain, stronger effect = higher value
How it was run: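 Test agents were incubated with a DNA-repair-mutant yeast strain. Growth was then read and compared against vehicle-treated controls.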

[3] = NCI Yeast Anticancer Drug Screen. Data for the CLN2oe strain (AID 163);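 also: 0% = growth of vehicle-only control cultures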; details: S. cerevisiae CLN2oe strain, stronger effect = higher value
How it was run: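 Strain altered in cell-cycle control, incubated with compound; growth compared to solvent-treated controls.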

[4] = NCI Yeast Anticancer Drug Screen. Data for the cln2 rad14 strain (AID 165);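 also: 0% = growth equal to vehicle treated cultures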; details: S. cerevisiae cln2 rad14 strain, stronger effect = higher value
How it was run: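 The screen exposed genetically defined yeast (cln2 rad14) to test compounds and scored growth inhibition relative to vehicle-treated controls.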

[5] = NCI Yeast Anticancer Drug Screen. Data for the bub3 strain (AID 167); details: S. cerevisiae bub3 mutant strain, stronger effect = higher value
How it was run: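 Part of a panel of yeast mutants defective in DNA damage repair or cell cycle regulation. Each strain is grown with compound, and inhibition is calculated relative to solvent-treated cultures.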

[6] = NCI Yeast Anticancer Drug Screen. Data for the wt2 strain (AID 169);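 also: 0% = growth of vehicle-treated yeast cultures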; details: S. cerevisiae wt2 strain growth inhibition, stronger effect = higher value
How it was run: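 Steps: yeast strain treated with compound; growth recorded; inhibition calculated relative to cultures given vehicle alone.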

[7] = NCI Yeast Anticancer Drug Screen. Data for the mlh1 strain (AID 171);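 also: 0% = growth of vehicle-treated control cultures of the same strain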; details: S. cerevisiae mlh1 strain growth inhibition, stronger effect = higher value
How it was run: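 Yeast screen: mutant strain plus compound, growth scored against vehicle control wells.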

[8] = NCI Yeast Anticancer Drug Screen. Data for the sgs1 strain (AID 173);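 also: 0% = growth of vehicle-only control cultures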; details: S. cerevisiae sgs1 mutant, stronger effect = higher value
How it was run: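 Inhibition of yeast growth served as the measure. The mutant strain was treated with each compound, and growth was normalised to cultures receiving vehicle alone.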

[9] = NCI Yeast Anticancer Drug Screen. Data for the mlh1 rad18 strain (AID 175); details: S. cerevisiae mlh1 rad18 strain growth inhibition, stronger effect = higher value
How it was run: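 Compound-treated yeast growth, normalised to vehicle controls. Strain bears defined DNA repair mutations.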

[10] = NCI Yeast Anticancer Drug Screen. Data for the rad52 strain (AID 147);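 also: 0% = growth of vehicle-treated control cultures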; details: S. cerevisiae rad52 mutant growth inhibition, stronger effect = higher value
How it was run: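 Genetically altered yeast (DNA damage repair defect) treated with compound; inhibition calculated relative to vehicle.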

[11] = NCI Yeast Anticancer Drug Screen. Data for the wt1 strain (AID 149);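 also: 0% = growth of vehicle-treated wt1 cultures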; details: S. cerevisiae wt1 strain (SPY 50644) growth inhibition, stronger effect = higher value
How it was run: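 The wt1 strain was treated with compounds, and growth was compared with vehicle-treated cultures to give inhibition.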

[12] = NCI Yeast Anticancer Drug Screen. Data for the rad50EPP+ strain (AID 151);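 also: 0% = growth of vehicle-treated control cultures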; details: S. cerevisiae rad50 mutant strain, stronger effect = higher value
How it was run: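 Strain rad50EPP+; compound exposure; % growth inhibition vs vehicle.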

[13] = NCI Yeast Anticancer Drug Screen. Data for the rad50 strain (AID 155);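 also: 0% = growth of vehicle-only cultures of the same strain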; details: S. cerevisiae rad50 strain growth inhibition, stronger effect = higher value
How it was run: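 Cells are treated with compound, grown, and their growth is then scored against vehicle-only cultures of the same repair-deficient yeast strain.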

[14] = NCI Yeast Anticancer Drug Screen. Data for the mec2-1 strain (AID 157); details: S. cerevisiae mec2-1 strain, stronger effect = higher value
How it was run: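 Cells of the genetically defined mec2-1 yeast strain are incubated with test compound. Inhibition of growth is calculated against vehicle-treated controls.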

[15] = NCI Yeast Anticancer Drug Screen. Data for the rad18 strain (AID 177); details: S. cerevisiae rad18 mutant growth inhibition, stronger effect = higher value
How it was run: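 Inhibition values reflect reduced yeast growth compared with vehicle-treated controls, using a strain engineered with a DNA damage repair defect.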

[16] = at 5.0 µM (retest, dose inferred, filed as 0.5)
[17] = at 50.0 µM (retest, dose inferred, filed as 5.0)

Measured: growth inhibition

O=c1c2ccccc2nc(-c2cccc([N+](=O)[O-])c2)n1O
inactive: [2]; [16] 26% | [3]; at 1.2 µM 6% | [3]; at 3.7 µM 15% | [3]; at 11.0 µM 33% | [3]; at 33.0 µM 46% | [3]; at 100.0 µM 51% | [4]; [16] -20% | [5]; at 1.2 µM -4% | [5]; at 3.7 µM 5% | [5]; at 11.0 µM 43% | [5]; at 33.0 µM 59% | [6]; at 1.2 µM 25% | [6]; at 3.7 µM 49% | [7]; at 1.2 µM 16% | [7]; at 3.7 µM 29% | [8]; at 1.2 µM 37% | [9]; [16] 21%
active: [1]; at 11.0 µM 93% | [1]; at 33.0 µM 97% | [1]; at 100.0 µM 97% | [2]; [17] 97% | [2]; at 50.0 µM 98% | [4]; [17] 76% | [4]; at 50.0 µM 87.2% | [5]; [16] 71% | [5]; [17] 96% | [5]; at 50.0 µM 84.8% | [5]; at 100.0 µM 70% | [6]; at 11.0 µM 87% | [6]; at 33.0 µM 94% | [6]; at 100.0 µM 95% | [7]; at 11.0 µM 71% | [7]; at 33.0 µM 78% | [7]; at 100.0 µM 90% | [8]; at 3.7 µM 72% | [8]; at 11.0 µM 91% | [8]; at 33.0 µM 94% | [8]; at 100.0 µM 95% | [9]; [17] 98% | [9]; at 50.0 µM 98.1%

CCN(CC)CCNc1ccc2nc(C)n3c4ccc(O)cc4c(=O)c1c23
active: [10]; at 3.7 µM 74% | [10]; at 11.0 µM 89% | [10]; at 33.0 µM 91% | [10]; at 100.0 µM 93% | [13]; at 3.7 µM 73% | [13]; [16] 91% | [13]; at 11.0 µM 84% | [13]; at 33.0 µM 91% | [13]; [17] 91% | [13]; at 100.0 µM 92% | [9]; at 50.0 µM 78.4%
inactive: [10]; at 1.2 µM 40% | [11]; at 1.2 µM -2% | [11]; at 3.7 µM -4% | [11]; at 11.0 µM -2% | [11]; at 33.0 µM 0% | [11]; at 100.0 µM 2% | [12]; at 1.2 µM 5% | [12]; at 3.7 µM 15% | [12]; at 11.0 µM 24% | [12]; at 33.0 µM 38% | [12]; at 100.0 µM 39% | [13]; at 1.2 µM 42% | [13]; at 50.0 µM -0.45% | [14]; at 1.2 µM -1% | [14]; at 3.7 µM 10% | [14]; [16] 15% | [14]; at 11.0 µM 3% | [14]; at 33.0 µM 14% | [14]; [17] 15% | [14]; at 50.0 µM 26.9% | [14]; at 100.0 µM 28% | [1]; at 1.2 µM -1% | [1]; at 3.7 µM 2% | [1]; at 11.0 µM 3% | [1]; at 33.0 µM 8% | [1]; at 100.0 µM 13% | [2]; [16] 18% | [2]; [17] 18% | [2]; at 50.0 µM 0.15% | [3]; at 1.2 µM -1% | [3]; at 3.7 µM 2% | [3]; at 11.0 µM -1% | [3]; at 33.0 µM 3% | [3]; at 100.0 µM -2% | [4]; [16] 28% | [4]; [17] 28% | [4]; at 50.0 µM 18.6% | [5]; at 1.2 µM -3% | [5]; at 3.7 µM -19% | [5]; [16] 39% | [5]; at 11.0 µM -1% | [5]; at 33.0 µM -5% | [5]; [17] 39% | [5]; at 50.0 µM -3.85% | [5]; at 100.0 µM 3% | [6]; at 1.2 µM 0% | [6]; at 3.7 µM 1% | [6]; at 11.0 µM 0% | [6]; at 33.0 µM 1% | [6]; at 100.0 µM 5% | [7]; at 1.2 µM 2% | [7]; at 3.7 µM 3% | [7]; at 11.0 µM -6% | [7]; at 33.0 µM 2% | [7]; at 100.0 µM 22% | [8]; at 1.2 µM 0% | [8]; at 3.7 µM -1% | [8]; at 11.0 µM 1% | [8]; at 33.0 µM 4% | [8]; at 100.0 µM 5% | [9]; [16] 6% | [9]; [17] 6% | [15]; at 1.2 µM 0% | [15]; at 3.7 µM 0% | [15]; at 11.0 µM -4% | [15]; at 33.0 µM -13% | [15]; at 100.0 µM -22%

S=C1N(c2ccc(Cl)cc2)C2=C(N=Nc3ccccc3)C(=Nc3ccccc3S2)N1c1ccccn1
active: [10]; at 33.0 µM 98% | [10]; at 100.0 µM 99% | [11]; at 100.0 µM 85% | [12]; at 33.0 µM 94% | [12]; at 100.0 µM 97% | [13]; at 33.0 µM 95% | [13]; [17] 99% | [13]; at 50.0 µM 98.5% | [13]; at 100.0 µM 99% | [14]; at 33.0 µM 99% | [14]; [17] 100% | [14]; at 50.0 µM 98.5% | [14]; at 100.0 µM 99% | [1]; at 33.0 µM 90% | [1]; at 100.0 µM 99% | [2]; [17] 99% | [2]; at 50.0 µM 99% | [4]; [17] 99% | [4]; at 50.0 µM 98.5% | [5]; at 33.0 µM 84% | [5]; [17] 99% | [5]; at 50.0 µM 98.3% | [5]; at 100.0 µM 98% | [7]; at 33.0 µM 94% | [7]; at 100.0 µM 99% | [8]; at 33.0 µM 98% | [8]; at 100.0 µM 99% | [9]; [17] 99% | [9]; at 50.0 µM 99% | [15]; at 33.0 µM 94% | [15]; at 100.0 µM 99%
inactive: [10]; at 1.2 µM 8% | [10]; at 3.7 µM 16% | [10]; at 11.0 µM 51% | [11]; at 1.2 µM -3% | [11]; at 3.7 µM -3% | [11]; at 11.0 µM 3% | [11]; at 33.0 µM 29% | [12]; at 1.2 µM -11% | [12]; at 3.7 µM 3% | [12]; at 11.0 µM 61% | [13]; at 1.2 µM 6% | [13]; at 3.7 µM 12% | [13]; [16] 41% | [13]; at 11.0 µM 42% | [14]; at 1.2 µM 20% | [14]; at 3.7 µM 23% | [14]; [16] 3% | [14]; at 11.0 µM 62% | [1]; at 1.2 µM 14% | [1]; at 3.7 µM 19% | [1]; at 11.0 µM 40% | [2]; [16] 54% | [3]; at 1.2 µM -3% | [3]; at 3.7 µM -7% | [3]; at 11.0 µM 3% | [3]; at 33.0 µM 24% | [3]; at 100.0 µM 69% | [4]; [16] 13% | [5]; at 1.2 µM 22% | [5]; at 3.7 µM 22% | [5]; [16] 53% | [5]; at 11.0 µM 41% | [6]; at 1.2 µM -1% | [6]; at 3.7 µM -1% | [6]; at 11.0 µM 4% | [6]; at 33.0 µM 23% | [6]; at 100.0 µM 50% | [7]; at 1.2 µM 9% | [7]; at 3.7 µM 12% | [7]; at 11.0 µM 29% | [8]; at 1.2 µM 9% | [8]; at 3.7 µM 19% | [8]; at 11.0 µM 52% | [9]; [16] 32% | [15]; at 1.2 µM 9% | [15]; at 3.7 µM 16% | [15]; at 11.0 µM 44%
